# Test results from ChEMBL document CHEMBL1961873, “Compounds: GSK PKIS; Assays: Nanosyn kinase panel” (2012).
# Columns and labels:
# [1] = system: Proto-oncogene tyrosine-protein kinase receptor Ret (Homo sapiens), P07949 [Y791F]; conditions: at 1 µM
# [2] = molecular target: Macrophage-stimulating protein receptor (Homo sapiens) (UniProt Q04912); conditions: at 0.1 µM
# [3] = molecular target: Macrophage-stimulating protein receptor (Homo sapiens) (UniProt Q04912); conditions: at 1 µM
# [4] = molecular target: Proto-oncogene tyrosine-protein kinase ROS (Homo sapiens) (UniProt P08922); conditions: at 0.1 µM
# [5] = molecular target: Proto-oncogene tyrosine-protein kinase ROS (Homo sapiens) (UniProt P08922); conditions: at 1 µM
# [6] = molecular target: Proto-oncogene tyrosine-protein kinase Src (Homo sapiens) (UniProt P12931); conditions: at 0.1 µM
# [7] = molecular target: Proto-oncogene tyrosine-protein kinase Src (Homo sapiens) (UniProt P12931); conditions: at 1 µM
# [8] = molecular target: Tyrosine-protein kinase Srms (Homo sapiens) (UniProt Q9H3Y6); conditions: at 0.1 µM
# [9] = molecular target: Tyrosine-protein kinase Srms (Homo sapiens) (UniProt Q9H3Y6); conditions: at 1 µM
# [10] = molecular target: Tyrosine-protein kinase SYK (Homo sapiens) (UniProt P43405); conditions: at 0.1 µM;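 also: reported percentages are mean inhibition values for SYK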
# Sequence of Proto-oncogene tyrosine-protein kinase receptor Ret (Homo sapiens), P07949 [Y791F] (P07949 whole entry Y791F): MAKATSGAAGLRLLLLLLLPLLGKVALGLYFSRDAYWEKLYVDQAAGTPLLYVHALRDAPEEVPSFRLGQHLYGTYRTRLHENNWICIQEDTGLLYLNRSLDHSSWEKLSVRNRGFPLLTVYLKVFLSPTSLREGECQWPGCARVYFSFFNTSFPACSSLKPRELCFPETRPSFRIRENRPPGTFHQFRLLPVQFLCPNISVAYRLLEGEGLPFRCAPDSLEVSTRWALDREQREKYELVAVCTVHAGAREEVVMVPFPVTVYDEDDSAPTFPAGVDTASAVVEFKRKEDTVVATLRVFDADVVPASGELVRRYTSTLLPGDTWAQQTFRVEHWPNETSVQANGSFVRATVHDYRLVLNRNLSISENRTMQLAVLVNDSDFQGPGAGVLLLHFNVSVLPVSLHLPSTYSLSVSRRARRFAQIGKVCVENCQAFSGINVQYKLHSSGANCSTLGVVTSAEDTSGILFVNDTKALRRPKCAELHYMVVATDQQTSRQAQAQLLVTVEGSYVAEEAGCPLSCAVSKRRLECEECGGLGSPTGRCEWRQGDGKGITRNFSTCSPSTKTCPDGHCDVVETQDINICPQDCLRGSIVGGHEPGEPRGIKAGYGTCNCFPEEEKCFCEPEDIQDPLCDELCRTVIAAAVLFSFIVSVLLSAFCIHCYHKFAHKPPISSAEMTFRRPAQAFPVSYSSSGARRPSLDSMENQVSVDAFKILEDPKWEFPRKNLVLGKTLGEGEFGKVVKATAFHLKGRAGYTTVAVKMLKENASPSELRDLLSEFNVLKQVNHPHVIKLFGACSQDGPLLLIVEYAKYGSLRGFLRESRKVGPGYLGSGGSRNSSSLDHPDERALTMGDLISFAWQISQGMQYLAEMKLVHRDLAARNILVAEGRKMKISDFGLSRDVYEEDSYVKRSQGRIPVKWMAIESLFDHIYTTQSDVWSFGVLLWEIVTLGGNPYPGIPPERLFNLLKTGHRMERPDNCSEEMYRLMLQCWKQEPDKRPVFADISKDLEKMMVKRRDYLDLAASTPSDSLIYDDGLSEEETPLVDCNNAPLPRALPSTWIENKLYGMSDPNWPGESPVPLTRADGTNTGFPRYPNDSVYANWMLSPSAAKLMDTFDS
# Sequence of Proto-oncogene tyrosine-protein kinase ROS (Homo sapiens) (P08922 whole entry): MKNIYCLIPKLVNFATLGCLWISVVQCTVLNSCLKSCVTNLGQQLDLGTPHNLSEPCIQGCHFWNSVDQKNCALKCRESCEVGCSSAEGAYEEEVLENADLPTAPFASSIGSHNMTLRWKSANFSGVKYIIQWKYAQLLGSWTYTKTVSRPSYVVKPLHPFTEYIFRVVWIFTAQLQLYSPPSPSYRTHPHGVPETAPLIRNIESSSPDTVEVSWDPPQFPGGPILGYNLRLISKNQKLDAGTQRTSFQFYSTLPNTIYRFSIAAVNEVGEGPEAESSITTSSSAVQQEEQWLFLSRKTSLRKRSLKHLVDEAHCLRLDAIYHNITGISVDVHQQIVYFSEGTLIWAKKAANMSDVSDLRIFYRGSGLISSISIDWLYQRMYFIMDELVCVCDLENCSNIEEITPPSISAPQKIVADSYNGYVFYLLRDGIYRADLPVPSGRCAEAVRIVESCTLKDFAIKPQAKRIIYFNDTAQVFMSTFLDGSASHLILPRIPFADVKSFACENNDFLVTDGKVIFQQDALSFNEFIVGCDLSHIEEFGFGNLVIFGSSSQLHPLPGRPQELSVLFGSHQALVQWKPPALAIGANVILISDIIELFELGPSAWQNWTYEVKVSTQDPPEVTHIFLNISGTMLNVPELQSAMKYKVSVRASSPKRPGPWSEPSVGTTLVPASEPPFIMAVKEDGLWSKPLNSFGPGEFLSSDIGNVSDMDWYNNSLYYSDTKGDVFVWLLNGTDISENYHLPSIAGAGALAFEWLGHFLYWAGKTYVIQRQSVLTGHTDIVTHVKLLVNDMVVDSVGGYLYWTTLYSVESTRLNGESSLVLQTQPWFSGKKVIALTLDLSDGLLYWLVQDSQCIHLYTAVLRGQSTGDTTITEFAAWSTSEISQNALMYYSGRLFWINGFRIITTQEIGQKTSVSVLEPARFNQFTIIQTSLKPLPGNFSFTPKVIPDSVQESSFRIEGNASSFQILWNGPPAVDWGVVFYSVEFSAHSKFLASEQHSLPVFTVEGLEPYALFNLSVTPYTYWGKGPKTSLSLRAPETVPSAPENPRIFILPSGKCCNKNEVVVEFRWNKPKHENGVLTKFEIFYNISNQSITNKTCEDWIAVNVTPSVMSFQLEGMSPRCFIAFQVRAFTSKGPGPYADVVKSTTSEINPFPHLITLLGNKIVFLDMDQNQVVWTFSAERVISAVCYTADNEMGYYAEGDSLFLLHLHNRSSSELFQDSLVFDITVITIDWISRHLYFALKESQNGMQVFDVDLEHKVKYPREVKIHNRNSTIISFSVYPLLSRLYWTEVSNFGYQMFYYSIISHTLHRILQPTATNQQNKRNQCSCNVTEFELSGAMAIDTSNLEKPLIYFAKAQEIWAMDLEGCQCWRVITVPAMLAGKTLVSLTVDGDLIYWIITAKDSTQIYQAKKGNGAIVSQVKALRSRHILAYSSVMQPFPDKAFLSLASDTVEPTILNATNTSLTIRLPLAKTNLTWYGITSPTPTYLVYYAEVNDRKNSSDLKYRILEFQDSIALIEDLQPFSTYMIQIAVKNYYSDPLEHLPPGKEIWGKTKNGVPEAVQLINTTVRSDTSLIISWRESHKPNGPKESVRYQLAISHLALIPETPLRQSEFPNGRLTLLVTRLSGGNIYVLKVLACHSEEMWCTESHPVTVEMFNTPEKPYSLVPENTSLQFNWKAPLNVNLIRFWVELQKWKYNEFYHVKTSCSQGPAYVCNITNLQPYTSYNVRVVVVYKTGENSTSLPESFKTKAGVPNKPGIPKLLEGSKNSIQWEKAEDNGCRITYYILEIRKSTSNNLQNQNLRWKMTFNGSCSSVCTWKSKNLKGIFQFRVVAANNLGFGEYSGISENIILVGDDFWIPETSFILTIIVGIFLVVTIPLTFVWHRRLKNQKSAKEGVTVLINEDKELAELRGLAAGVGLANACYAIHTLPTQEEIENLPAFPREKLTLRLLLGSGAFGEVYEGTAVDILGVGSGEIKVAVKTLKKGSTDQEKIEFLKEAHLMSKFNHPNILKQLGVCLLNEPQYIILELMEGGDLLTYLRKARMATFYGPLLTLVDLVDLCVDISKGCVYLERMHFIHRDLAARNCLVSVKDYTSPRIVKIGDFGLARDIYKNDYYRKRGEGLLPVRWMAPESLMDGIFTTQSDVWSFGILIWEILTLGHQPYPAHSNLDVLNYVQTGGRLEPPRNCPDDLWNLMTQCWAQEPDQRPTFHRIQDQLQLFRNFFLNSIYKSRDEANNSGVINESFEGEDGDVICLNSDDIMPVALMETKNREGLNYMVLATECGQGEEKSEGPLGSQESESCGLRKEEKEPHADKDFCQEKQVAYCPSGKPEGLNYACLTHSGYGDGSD
# Sequence of Macrophage-stimulating protein receptor (Homo sapiens) (Q04912 25-304 limits assumed): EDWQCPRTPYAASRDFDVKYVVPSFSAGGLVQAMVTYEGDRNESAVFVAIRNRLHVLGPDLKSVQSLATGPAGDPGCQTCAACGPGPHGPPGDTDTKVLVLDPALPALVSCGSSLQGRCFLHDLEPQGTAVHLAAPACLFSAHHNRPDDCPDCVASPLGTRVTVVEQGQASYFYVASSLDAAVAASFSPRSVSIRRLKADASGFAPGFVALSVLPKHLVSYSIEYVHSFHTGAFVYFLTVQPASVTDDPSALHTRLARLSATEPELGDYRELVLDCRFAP
# Sequence of Macrophage-stimulating protein receptor (Homo sapiens) (Q04912 310-1400 limits assumed): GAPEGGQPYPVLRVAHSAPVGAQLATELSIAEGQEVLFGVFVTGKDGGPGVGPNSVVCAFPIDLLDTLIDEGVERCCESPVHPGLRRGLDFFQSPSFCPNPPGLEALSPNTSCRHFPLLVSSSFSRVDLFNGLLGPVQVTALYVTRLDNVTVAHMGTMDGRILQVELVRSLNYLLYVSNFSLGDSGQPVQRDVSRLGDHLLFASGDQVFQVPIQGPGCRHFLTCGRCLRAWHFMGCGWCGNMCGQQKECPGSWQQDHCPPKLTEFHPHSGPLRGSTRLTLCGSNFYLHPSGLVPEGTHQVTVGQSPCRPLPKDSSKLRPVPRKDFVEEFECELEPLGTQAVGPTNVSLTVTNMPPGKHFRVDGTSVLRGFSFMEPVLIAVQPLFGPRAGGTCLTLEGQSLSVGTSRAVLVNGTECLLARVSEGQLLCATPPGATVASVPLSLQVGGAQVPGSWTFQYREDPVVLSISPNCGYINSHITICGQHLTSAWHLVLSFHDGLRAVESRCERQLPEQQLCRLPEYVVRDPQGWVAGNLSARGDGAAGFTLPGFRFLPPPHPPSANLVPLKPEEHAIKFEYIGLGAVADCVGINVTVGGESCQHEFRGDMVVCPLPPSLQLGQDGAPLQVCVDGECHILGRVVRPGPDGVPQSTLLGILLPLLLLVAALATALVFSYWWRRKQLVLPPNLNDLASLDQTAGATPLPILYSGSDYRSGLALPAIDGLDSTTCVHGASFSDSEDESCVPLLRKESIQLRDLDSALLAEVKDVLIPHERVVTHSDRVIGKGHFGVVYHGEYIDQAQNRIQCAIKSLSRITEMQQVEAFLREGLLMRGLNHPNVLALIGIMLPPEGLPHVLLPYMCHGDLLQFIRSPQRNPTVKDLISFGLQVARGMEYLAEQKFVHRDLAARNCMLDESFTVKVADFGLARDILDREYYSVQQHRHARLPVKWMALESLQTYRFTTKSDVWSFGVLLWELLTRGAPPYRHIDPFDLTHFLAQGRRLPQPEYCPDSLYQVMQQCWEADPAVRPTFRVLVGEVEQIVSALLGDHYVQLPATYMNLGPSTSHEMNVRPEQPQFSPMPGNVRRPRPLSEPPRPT
SMILES,inhibition [1],inhibition [2],inhibition [3],inhibition [4],inhibition [5],inhibition [6],inhibition [7],inhibition [8],inhibition [9],inhibition [10]
N#Cc1c(NC(=O)c2ccc(F)cc2)sc2c1CCCC2,7.62%,1.04%,2.12%,0.38%,4.13%,4.79%,1.56%,-1.11%,-0.62%,-2.1%
COc1cc(/C=N/Nc2ncnc3[nH]ncc23)ccc1O,80.9%,-1.46%,17%,5.97%,27%,27.9%,83.2%,-0.95%,6.55%,-7.54%
COc1cccc(-c2c[nH]c3c(N/N=C/c4ccncc4)ncnc23)c1,39.7%,9.37%,42.4%,4.61%,14.4%,29.8%,77.3%,1.92%,11.8%,-4.09%
CCn1c(-c2nonc2N)nc2ccccc21,3.18%,1.17%,2.21%,9.11%,15.9%,11.4%,6.84%,1.09%,2.1%,0.68%
CC1=C(C(=O)Nc2cc(Cl)c3[nH]ncc3c2)C(c2ccc(C(F)(F)F)cc2)CC(=O)N1 (stereo not given),18.1%,13.4%,11.4%,4.57%,6.5%,1.84%,30.8%,-1.35%,3.11%,-2.63%
Cc1cccc(Nc2ncc(-c3ccccc3)o2)c1,6.11%,3.38%,-0.6%,6.3%,7.89%,8.62%,19.3%,0.16%,-0.12%,1.35%
Fc1ccc(-c2nn3ccccc3c2-c2ccncc2)cc1,7.11%,3.62%,3.94%,1.35%,3.41%,-0.8%,5%,-1.74%,0.28%,2.26%
FC(F)(F)c1cccc(-c2nn3ncccc3c2-c2ccnc(Nc3ccc4c(c3)OCCO4)n2)c1,22.1%,5.16%,4.5%,1.05%,4.18%,12.8%,47.9%,0.82%,2.59%,0.9%
NC(=O)c1sc(-n2cnc3ccc(C(F)(F)F)cc32)cc1OCc1ccccc1Br,11.1%,4.35%,5.41%,3.4%,9.36%,1.66%,10.1%,-1.61%,-2.09%,-5.63%
CC(C)(CO)CNC(=O)c1ccc2c(c1)/C(=N/Nc1ccc(S(N)(=O)=O)cc1)C(=O)N2,56.3%,3.52%,2.41%,0.74%,3.7%,5.77%,34.2%,-0.93%,0.39%,0.61%
CN1CCC(n2cnc(-c3ccc(F)cc3)c2-c2ccnc(Nc3ccccc3)n2)CC1,36.2%,2.65%,4%,1.54%,4%,9.92%,11.8%,1.77%,3.09%,1.08%
COC(=O)c1sc(-n2cnc3cc(OC)c(OC)cc32)cc1OCc1ccccc1C(F)(F)F,52.3%,0.58%,1.46%,6.32%,12.3%,1.51%,24.7%,-2.13%,-3.45%,-5.15%
COc1ccc(CNC(=O)c2ccc(-c3cc(-c4nnc(C)o4)ccc3C)cc2)cc1,19.9%,10.5%,3.7%,6.1%,5.4%,1.18%,2.9%,3.8%,8.13%,2.81%
CCn1c(-c2nonc2N)nc2cnc(Oc3cccc(NC(=O)c4ccc(N(C)C)cc4)c3)cc21,1.39%,1.95%,1.27%,2.49%,3.39%,3.64%,1.89%,-0.5%,6.2%,-1.42%
Cc1cccc2c1NC(=O)/C2=N\Nc1ccc(S(N)(=O)=O)cc1,18.8%,4.93%,2.48%,2.26%,1.51%,4.47%,6.45%,-0.7%,-2.11%,3.45%
Fc1ccc(-c2cc(-c3c[nH]nc3-c3ccccn3)ccn2)cc1,13.8%,4.71%,8.86%,6.8%,8.14%,0.27%,9%,-0.96%,-1.26%,0.3%
c1ccc(COc2ccc(Nc3ncnc4ccc(-c5ccco5)cc34)cc2)cc1,1.21%,4.01%,7.76%,2.59%,3.28%,0.54%,1.64%,0.68%,0.99%,-0.45%

SMILES,inhibition [1],inhibition [2],inhibition [3],inhibition [4],inhibition [5],inhibition [6],inhibition [7],inhibition [8],inhibition [9],inhibition [10]
Clc1ccc(-c2nn3ncccc3c2-c2ccnc(Nc3ccccc3)n2)cc1,42.2%,-2.2%,4.63%,4.17%,9.1%,6.5%,39.3%,1.99%,5.97%,-4.66%
CNC(=O)c1cncc(/C=C/c2ccccc2Cl)c1,22.8%,2.22%,7.21%,-2.16%,2.7%,10.1%,7.14%,1.76%,3.3%,7.26%
CS(=O)(=O)CCNCc1coc(-c2ccc3ncnc(Nc4ccc(OCc5ccccc5)cc4)c3c2)c1,8.25%,-5.7%,2.31%,4.75%,4.27%,8.85%,10.9%,3.44%,3.19%,2.29%
c1cc(-c2cnn3nc(N4CCOCC4)ccc23)nc(NC2CC2)n1,16.2%,-1.82%,1.76%,5.66%,23.7%,10.1%,8.4%,0.68%,-0.4%,3.54%
COC(=O)Nc1nc2ccc(S(=O)(=O)c3ccc(NC(=O)Nc4cc(C(F)(F)F)ccc4F)cc3)cc2[nH]1,0.06%,0.24%,1.14%,2.51%,3.41%,7.41%,6.38%,-0.37%,-3.26%,1.38%
O=S(=O)(CCNCc1ccc(-c2ccc3ncnc(Nc4ccc(OCc5cccc(F)c5)c(Cl)c4)c3c2)o1)c1ccccc1,15.4%,1.71%,2.9%,4.44%,6.24%,9.13%,8.52%,-1.84%,-3.16%,-4.56%
CCN(CC)S(=O)(=O)c1ccc(OC)c(Nc2ncc(-c3ccccc3)o2)c1,35.7%,4%,-1.9%,1.91%,19%,9.87%,56.4%,1.97%,3.53%,0.84%
NS(=O)(=O)c1ccc(N/N=C2\C(=O)Nc3ccc4ncccc4c32)cc1,77.7%,2.25%,13.3%,8.1%,35.3%,19.3%,71.1%,-0.11%,3.96%,-9.38%
Nc1ncc(-c2cccc(S(N)(=O)=O)c2)c2scc(-c3ccc(F)c(Cl)c3)c12,50.2%,1.48%,15.8%,-0.54%,6.78%,19.6%,57.1%,-1.03%,6.75%,0.28%
CCOc1ccc2c(-c3ccnc(Nc4cccc(C(F)(F)F)c4)n3)cnn2n1,12.4%,4.92%,-3.11%,2.05%,15%,4.83%,3.76%,-3.13%,-1.56%,-1.67%
[O-][S+]1CCN(Cc2ccc(-c3ccc4ncnc(Nc5ccc(OCc6cccc(F)c6)c(Cl)c5)c4c3)o2)CC1,9.63%,3.82%,6.8%,4.15%,2.36%,8.56%,10.2%,0.4%,-1.62%,2.13%
COc1ccc2[nH]c3c4[nH]c5ccc(OC)cc5c4c4c(c3c2c1)C(=O)NC4=O,67.3%,6.28%,16.9%,55.8%,79.1%,-1.01%,20.4%,3.34%,15.6%,-7.81%
CCn1cc(-c2ccnc3[nH]ccc23)c(-c2cccc(NC(=O)Nc3ccc(OCc4ccccc4)cc3)c2)n1,11.9%,-0.2%,23.8%,1.33%,0.45%,1.17%,6.43%,-1.11%,-1.61%,-1.9%
CN1CCC(n2cnc(-c3ccc(F)cc3)c2-c2ccnc(N)n2)CC1,27.5%,5.16%,-2.05%,2.9%,15.1%,1.96%,10.6%,1.38%,0.46%,2.67%
CNC(=O)c1cc(-c2ccc(F)cc2)cc(-c2ccc(S(=O)(=O)N3CCCC3)cc2)c1N,2.82%,1.89%,4.58%,4.64%,6.55%,5.46%,6.17%,2.11%,-2.91%,-0.29%
COc1cc2c(cc1Nc1nc(Nc3ccsc3C(N)=O)c3cc[nH]c3n1)N(C(=O)CN(C)C)CCC2(C)C,18.7%,-4.25%,28.9%,79.7%,83.1%,0.33%,11.7%,-1.82%,-3.22%,-6.01%
